Results: PubChem BioAssay AID623868 (Vanderbilt High Throughput Screening Facility, 2012)
In all, about 2,100 compounds went through this assay and about 760 (36%) were called active. The list is a sample of the results. A number with no mark means an inactive call.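 Rule for the calls: active = thallium-flux fluorescence traces judged by eye to show enhanced or reduced glutamate response, manual score 1 or -1, so both directions (some results past the limit were not filed as active); inactive = the rest, including fluorescent or raised-baseline compounds.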

Experiment: thallium influx changes without GIRK channels – cell-based, HEK-293 rmGlu8, no GIRK, thallium flux, counter-screen for GIRK activator project, confirmation (AID 623868);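 note: extra codes mark interference with 3 for fluorescent and 4 for baseline rise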
Details: thallium flux fluorescence, at 10 µM, actives lie on both sides, codes: 1 enhancer, -1 blocker, 0 none, thallium stimulus containing EC20 glutamate

Structure (SMILES) | manual score
COc1ccc(NC(=O)Nc2ccccc2C(=O)N2CCCC2)cc1 | 0
C=CCn1c(=S)[nH]c2ccc(Br)cc2c1=O | 1 (active)
O=C(Cc1ccccc1)Nc1nc(=O)c2ccccc2s1 | 1 (active)
CCN(C(=O)CN1CCN(c2ccccc2O)CC1)c1c(N)n(Cc2ccccc2)c(=O)[nH]c1=O | 0
CC(C)CNC(=S)NNC(=O)c1csc2c1CCC(C)C2 (stereo not drawn) | 0
O=C(COC(=O)c1cccc(N2C(=O)c3ccccc3C2=O)c1)Nc1ccccc1 | 0
CS(=O)(=O)Nc1ccc(C2=NN(C(=O)C3CCCCC3)C(c3cccs3)C2)cc1 (stereo not drawn) | -1 (active)
CCC(/C=N/NC(=O)C1COc2ccccc2O1)CC (stereo not drawn) | 0
CC1Cc2nc(SCC(=O)Nc3nc4ccccc4s3)n(C)c(=O)c2S1 (stereo not drawn) | -1 (active)
COc1ccc(NC(=O)Nc2cc(C)ccc2OC)cc1 | 0
c1ccc2c(c1)oc1c(N3CCN(Cc4ccc5c(c4)OCO5)CC3)ncnc12 | 0
O=C(NC(=S)Nc1ccccn1)c1ccco1 | 1 (active)
C/C(=N\NC(=O)c1csc(C)c1C)c1ccc(Cl)s1 | 1 (active)
CN1C(=O)NC(c2ccccc2)C2=C1CN(Cc1ccccc1)C2=O (stereo not drawn) | 0
COc1ccc(/C(C)=N/NC(=S)NCc2ccco2)cc1 | 1 (active)
CCOc1ccc(-c2nc(-c3ccc(OC)c(OC)c3)no2)cc1OCC | 0
O=C(NC(=S)Nc1ccccc1N1CCOCC1)c1ccco1 | 1 (active)
COc1cccc(NC(=O)Cn2nnc(C(=O)Nc3ccccc3)c2N)c1 | 0
O=C(Nc1ccc(-c2nc3ccccc3o2)cc1)c1cc(-n2cnnc2)ccc1Cl | 0
CCc1cc(-c2n[nH]c(=S)n2C(C)c2ccccc2)cs1 (stereo not drawn) | 1 (active)
COc1ccc(/C=N/n2c(-c3cccs3)n[nH]c2=S)cc1 | 1 (active)
CC1(C)CC(=S)Nc2ccccc2S1 | 1 (active)
CN(C)CCNc1ncnc2c1cnn2-c1ccc(Cl)cc1 | 0
O=C(CSCCO)Nc1ccccc1 | 0
Cc1ccc(NC(=O)COC(=O)CCC(=O)c2ccc(Cl)cc2)cc1S(=O)(=O)N(C)C | 0
N=c1oc2ccc3ccccc3c2cc1-c1nc(-c2ccccc2)cs1 | 3

Structure (SMILES) | manual score
O=C(NNC(=O)c1cccs1)Nc1cccc(Cl)c1 | 0
Cc1cccc2cc(/C=C3\N=C(c4ccccc4)OC3=O)c(N3CCOCC3)nc12 | 3
CCCCCCCCc1nc(=S)[nH][nH]1 | 1 (active)
CCSc1ccccc1C(=O)Nc1cccnc1 | 0
CCCCN(CCCC)S(=O)(=O)c1ccc(NC(=O)c2ccc([N+](=O)[O-])cc2Cl)cc1 | 0
COc1ccccc1NC(=O)c1ccc(S(=O)(=O)N2CCCC2)cc1 | 0
CC(Sc1nc2ccccc2c(=O)[nH]1)C(=O)O (stereo not drawn) | 0
CCOc1ccc(Br)cc1/C(C)=N\NC1=NCCN1 | 0
COc1ccccc1C(=O)NNC(=S)NC(=O)c1ccco1 | 1 (active)
CCN(CC)c1ccc2cc(C=O)c(=O)oc2c1 | 3
Cc1cccc(C(=O)CC(=O)c2cc(Cl)ccc2O)c1 | 0.5
O=C(CN1C(=O)c2ccccc2C1=O)Nc1sc2c(c1C(=O)NCC1CCCO1)CCC2 (stereo not drawn) | 0
CCOc1cc(-c2noc(-c3cccnc3)n2)ccc1OC | 0
Cc1cccc(/C=c2\s/c(=C\C(=O)C(C)(C)C)[nH]c2=O)c1 | 0
CCN(CC)c1ccc2cc(C(=O)NNC(=O)c3ccc(S(=O)(=O)N4CCCCC4)cc3)c(=O)oc2c1 | 0
CNC(=S)N1CCN(c2ccc(OC)cc2)CC1 | 0
CS(=O)(=O)N(CC(=O)NCc1ccco1)c1ccc(Cl)c(C(F)(F)F)c1 | 0
COc1cccc(C(=O)Nc2nc(-c3ccccc3)c(-c3ccccc3)o2)c1 | 1 (active)
O=C(NC(=S)N1CCCc2ccccc21)c1ccc(Cl)cc1 | 1 (active)
CCC(C)NC(=O)CSc1nc2ccccc2c(=O)n1Cc1ccc(OC)cc1 (stereo not drawn) | 1 (active)
CN1C(=O)c2oc3ccccc3c(=O)c2C1c1ccccn1 (stereo not drawn) | 0
O=C(NCc1ccccc1)C(=O)Nc1nc(C23CC4CC(CC(C4)C2)C3)cs1 | 0
COc1ccc(C)cc1S(=O)(=O)Nc1cccc(Cl)c1Cl | 0.5
COc1ccc(C(=S)Nc2ccc(N(C)C)cc2)cc1 | 0
Cc1nc(N2CCN(C(=O)COc3ccccc3)CC2)c2c(C)c(C)sc2n1 | -1 (active)
Cc1sc2nc(CN3CCCC3)nc(N3CCN(S(=O)(=O)c4cccs4)CC3)c2c1C | 0

Structure (SMILES) | manual score
O=C(/C=C/c1ccccc1)NC(NC(=S)Nc1cccc(O)c1)C(Cl)(Cl)Cl (stereo not drawn) | 3
O=C(c1ccco1)N1CCN(c2ncnc3scc(-c4cccs4)c23)CC1 | 0
COC(=O)c1ccccc1NC(=O)Nc1cnccn1 | 0
O=C(Nc1ccc(F)cc1)c1cccc2c1C(=O)N(Cc1ccccn1)C2 | 0
C=CCN(CC=C)C(=S)NC(=O)c1ccc(C)c(Br)c1 | 1 (active)
CC(C)C(=O)Nc1nnn(C)n1 | 0
Cc1nn(-c2ccccc2)c(OC(=O)c2cccs2)c1S(=O)(=O)c1ccccc1 | 0
CCOC(=O)C1=C(NC(=S)NC(=O)c2ccccc2)c2ccccc2CC1C(C)C (stereo not drawn) | 0
Cc1ccc(-c2cc(-c3cccs3)[nH]n2)c(O)c1 | 0
Cc1noc(C)c1S(=O)(=O)N1CCC(Cc2ccccc2)CC1 | 0
CCC1(c2ccc(Cl)cc2)NC(=S)N(c2ccccc2)N1 (stereo not drawn) | 1 (active)
CC(C)N(C(=O)CN(C#N)c1nc(N(C)C)nc(N(C)C)n1)c1ccccc1 | 0
O=C(NC(Nc1nc2ccc([N+](=O)[O-])cc2s1)(C(F)(F)F)C(F)(F)F)c1ccccc1Cl | 1 (active)
O=c1c(-c2ccccc2)nc(-c2ccccc2)cn1O | 1 (active)
COc1ccc(C(=O)C2C(c3ccc(-c4ccccc4[N+](=O)[O-])o3)NC(=O)NC2(O)C(F)(F)F)cc1 (stereo not drawn) | 0.5
COc1ccc(-c2nn(-c3ccccc3)cc2/C=N/n2cnnc2)cc1OC | 0
Cc1ccccc1OCC(=O)Nc1ccccc1N1CCOCC1 | -0.5
CC1=NN(c2ccccc2)C(=O)C1C(=O)c1ccc(Cl)cc1 (stereo not drawn) | 1 (active)
CC(NC(=O)COc1ccccc1)C(=O)NC1=NCCS1 (stereo not drawn) | 0
CCN(CC)CCn1c(=S)[nH]c2cc(Cl)ccc2c1=O | 0.5
CCCCn1c(CN(Cc2ccccc2)Cc2ccccc2)nc2c1c(=O)n(C)c(=O)n2C | 0
O=S(=O)(Nc1ccc2nc(C(F)(F)F)[nH]c2c1)c1ccccc1 | 0
COC(=O)c1c(NS(=O)(=O)c2cccs2)sc2c1CCCC2 | 1 (active)
CCCCOC(=O)c1ccc(NC(=S)NC(=O)c2c(Br)c(C)nn2C)cc1 | 1 (active)
Cc1c(NC(=S)NC(NC(=O)CC(C)C)C(Cl)(Cl)Cl)c(=O)n(-c2ccccc2)n1C (stereo not drawn) | 0
O=C(Cn1c(=O)[nH]c2ccsc2c1=O)NC1CCCCCC1 | 0

Structure (SMILES) | manual score
O=C(NCc1cccs1)c1cccnc1C(=O)O | 0
N=c1n(CCN2CCCCC2)c2ccccc2n1CC(O)COc1ccccc1 (stereo not drawn) | 0
Cc1ccc(C)c(NC(=S)N=Nc2c(O)n(C)c3ccc(S(=O)(=O)N4CCOCC4)cc23)c1 | 1 (active)
CC(C)(C)c1ccc(C(=O)NC(=S)Nc2nc3c(s2)CCCC3)cc1 | 1 (active)
COc1cccc(NC(=O)NC2(C(F)(F)F)Oc3ccccc3O2)c1 | 0
Cn1cccc1-c1nc2ccc(NC(=O)c3cccs3)cc2[nH]1 | 0
COc1ccc(/C=N/NC(=O)c2nc(-c3ccccc3)cc(-c3ccccc3)n2)cc1 | 0
CCCn1c(=O)c2ccccc2n2c(SCC(=O)N3CCc4ccccc4C3)nnc12 | -1 (active)
O=C(NC(=Nc1ccccc1)N1CCOCC1)Nc1ccccc1 | 0
Cn1ncc2cc(NC(=S)NC(=O)c3ccccc3)ccc21 | 1 (active)
CC(C)C(=O)NC(=S)N(Cc1ccccc1)Cc1ccccc1 | 1 (active)
CC(C)(C)c1ccc(-c2n[nH]c(=S)n2C2CCCC2)cc1 | 1 (active)
O=C(O)CN=C(NS(=O)(=O)c1ccccc1)c1ccccc1 | 0
Cc1nnc(NC(=O)CCSc2ccccc2)s1 | 0
CCSc1nc(-c2ccccc2)c(C#N)c(=O)[nH]1 | -1 (active)
CC1(c2ccccc2)CC(C)(C)N2C(=O)/C(=C3\SC(=S)NC3=O)c3cccc1c32 (stereo not drawn) | 1 (active)
COC(=O)[C@H](CC(C)C)NC(=O)Nc1ccc2c(c1)OCCO2 | 0
CC1CCc2nn(CC(=O)N3CCN(C(=O)c4ccco4)CC3)cc2C1 (stereo not drawn) | 0
Cc1ccccc1-n1nnc2c(=O)oc3ccccc3c21 | -1 (active)
O=C(CSc1nc(-c2ccc(F)cc2)cs1)N1CCOCC1 | 0
Cc1ccc(N=Cc2cc3c(cc2O)OC(N)=C(C#N)C3c2ccccc2)cc1 (stereo not drawn) | -1 (active)
O=C1CN(C(=O)CSc2nc3ccccc3c(=O)n2Cc2ccc(F)cc2)c2ccccc2N1 | 1 (active)
CCN1CCN(c2ccc(NC(=O)CCc3c(C)nc4c(-c5ccccc5)c(C)nn4c3C)cc2)CC1 | 0
CN(CCNC(=O)c1cc2c(=O)n(C)c3ccccc3c2n1C)Cc1ccccc1 | 0
O=C(CSCC(=O)N1CCCCC1)Nc1nc(-c2ccc(Cl)s2)cs1 | 0
